Whole data set: some 1,700 compounds, median “T3 sensor activation Q score (MG/GFP ratio z-score vs DMSO controls)” near 0.25, cut for the highest 2% near 1.9. The full list was thinned out, with the highest values kept by preference.
System: ppGalNAc-T3 sensor
Test: T3 sensor activation Q score (MG/GFP ratio z-score vs DMSO controls) (SD units); higher = more sensor activation (inhibition of ppGalNAc-T3 glycosylation)
Details: HEK293 sensor cells; 10 µM; 6 h
Procedure: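 Cells were treated with compound at 10 uM for 6 h, then MG/GFP ratio was read by flow cytometry (10,000 cells per well, duplicate wells). Q = (R - R_neg)/SD_neg relative to DMSO vehicle controls; the signal rises when the glycosyltransferase is inhibited.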

Compound	T3 sensor activation Q score
CC(=O)NC1(C(=O)O)CCCC1	-1.1
O=C(COc1cc(Cl)c(Cl)cc1Cl)Nc1ccc([N+](=O)[O-])cc1Cl	-0.3
C1CCc2nc3c(nc2C1)CCCC3	-0.2
O=C(Nc1ccc(Nc2ccncc2)cc1)c1ccc([N+](=O)[O-])cc1	0.75
NC(N)=NS(=O)(=O)c1ccc(N=C2C(=O)Nc3ccccc32)cc1	0.3
CC1=C2C3OC(=O)C(C)C3CCC2(C)C=C(Cl)C1=O (centres undefined)	1.1
CNNCc1ccc(C(=O)NC(C)C)cc1	1.85
CC1(C)CC(Nc2ccc(Nc3ccccc3)cc2)CC(C)(C)N1	1.85
COc1cc(Nc2c(C#N)cnc3cc(OCCCN4CCN(C)CC4)c(OC)cc23)c(Cl)cc1Cl	1
COc1ccccc1NC(=O)c1cc2ccccc2cc1O	-0.55
O=C(Nc1ccc(Nc2ccncc2)cc1)c1ccc(Nc2ccnc3ccc([N+](=O)[O-])cc23)cc1[N+](=O)[O-]	-1.4
Cc1ccc(CC#N)c(-c2c(CC#N)ccc(C)c2C)c1C	-0.85
CC(C)=CCC/C(C)=C\C(N)=O	0.2
OCC1(CO)CC2(C1)CC(CO)(CO)C2	-1.15
CC(C)(C)NC(=O)c1ccc(C(=O)NC(C)(C)C)cc1	-0.4
CN(C)S(=O)(=O)c1ccccc1N=C=S	-1.15
NC(=O)c1cc2c3ccccc3ccn2c1-c1ccccc1	2.95
COCC(=O)OC1CCn2c1nc1c2C(=O)C(C)=C(NC(C)=O)C1=O (centres undefined)	-0.35
CC(=O)[C@@]1(O)[C@H](C)C[C@H]2[C@@H]3C=C(C)C4=Cc5c(cnn5-c5ccccc5)C[C@]4(C)[C@H]3[C@@H](O)C[C@@]21C	5
CC(C)(C)c1ccc(C(=O)N2CCOC23CCCCC3)cc1	1.85
CCC(C)NC(=O)c1cccc(C)c1 (centres undefined)	1.35
ClCC(CNCc1ccccc1)c1ccccc1 (centres undefined)	0.35
c1ccc2[nH]c(CCCCCc3nc4ccccc4[nH]3)nc2c1	-0.5
O=C1N=NC2=C1c1c3ccccc3c(O)n1CC2	1.7
Cc1ccn(C)c(=N)c1	2
Cn1c(=O)c2[nH]c(N3CCCCC3)nc2n(C)c1=O	1.9
Cc1nnc2nc(N)[nH]n2c1=O	-1.2

Compound	T3 sensor activation Q score
Cc1ccn2c(C(C)O)nnc2c1 (centres undefined)	0.05
N[C@H](C(=O)O)[C@H]1ON=C(Cl)[C@H]1O	-0.15
CCCNC(=O)c1ccccc1C(=O)NC1(C(=O)NCCC)CCCC1	-0.35
C=CCOc1ccc(S(C)(=O)=O)cc1	1.85
COC(=O)c1cc2c(n1S(=O)(=O)c1ccc(C)cc1)C(=O)C(=O)c1[nH]cc(C(=O)OCc3ccccc3)c1-2	0.25
CCOC(=O)/C=C/c1nc(C(=O)OCC)c(C)c(=O)[nH]1	1.9
OC[C@H]1O[C@@H](n2cnc3c2NC=NC[C@H]3O)C[C@@H]1O	1.3
O=[N+]([O-])C1C(c2ccccc2)C12c1ccccc1-c1ccccc12 (centres undefined)	3.55
CC(C)NC(=O)c1ccc(C(C)C)cc1	-0.3
Nc1ccc(NC(=O)c2ccc(C(=O)Nc3ccc(N)cc3)cc2)cc1	1.05
Cc1ccc(NC(=O)Nc2cccnc2)cc1NC(=O)Nc1cccnc1	0.95
COc1ccc(Br)c2c1C(=O)CC2	-1.4
c1ccc(-c2nnc3nc(N4CCCCC4)nc(N4CCCCC4)n23)cc1	1.3
OCc1ncccc1O	-0.75
c1ccc(N=NN2CCOCC2)cc1	-0.75
Cc1cnc2cc(Cl)ccc2c1SCC(=O)O	0.5
O=C(/C=C/c1ccccc1)CC(c1ccccc1)N1CCOCC1 (centres undefined)	0.15
CC(=NO)C1CC(CC(=O)O)C1(C)C (centres undefined)	-0.55
Cn1c(=O)c2c(nc(OCCc3ccccc3)n2C)n(C)c1=O	1.6
Cc1ccc(-n2nnnc2-c2cccnc2)cc1	-0.15
CC(C)(C)N1CC(OC(N)=O)C1	1.65
CCOC(=O)c1nnsc1-c1ccc(-c2snnc2C(=O)OCC)cc1	0.95
CN(C)S(=O)(=O)Nc1cccc(Br)c1	1.8
C#CC1(O)CCC2C3CCC4=Cc5oncc5CC4(C)C3CCC21C (centres undefined)	0.1
CC(=O)CC[N+](C)(C)C	0.75
c1ccc2c(c1)[nH]c1c3ccccc3sc21	-0.95
O=C1c2ccccc2NC(c2cc(Cl)cc(Cl)c2O)N1CCc1ccccn1 (centres undefined)	0.55

Compound	T3 sensor activation Q score
O=C1CSC(c2cccs2)N1c1nncs1 (centres undefined)	0.05
O=C(O)CCC(=O)c1ccc2ccc3cccc4ccc1c2c34	1.75
Cn1c(=O)c2c(nc(N3CCCCC3)n2C)n(C)c1=O	-0.65
Cc1nc(C(N)=O)nc2ccccc12	0.2
Cn1c(N)c(C(=O)/C=C/c2ccccc2)c(=O)[nH]c1=O	1.7
N#CC1C=Cc2c(ccc3ccccc23)N1C(=O)c1ccccc1 (centres undefined)	2.65
Cc1ccc(NC(=O)c2ccc(CN3CCN(C)CC3)cc2)cc1Nc1nccc(-c2cccnc2)n1	-1.55
Cc1ccc(C(=O)Nc2ccc(CN3CCN(C)CC3)c(C(F)(F)F)c2)cc1C#Cc1cnc2cccnn12	1.9
CN(C)CCCN1c2ccc3ccccc3c2Sc2cccc(Cl)c21	-0.4
Cc1cc(NC(=O)NC(=O)c2ccccc2NC(=O)C(C)N)ccc1Oc1ncc(Br)cn1 (centres undefined)	4.35
Cc1ccc(NC(=O)Nc2ccccc2C(N)=O)cc1	-0.95
Clc1ncnc2[nH]ccc12	-0.05
C#Cc1cccc(Nc2ncnc3cc(OCCOC)c(OCCOC)cc23)c1	2.15
Nc1ccc(C(=O)Nc2cccc(N)c2)cc1	-1.35
CCOC(=O)c1c(O)cc(C)[nH]c1=O	-0.85
Oc1c(N=Nc2nn[nH]n2)ccc2ccccc12	1.25
CC(=O)[C@H]1CC[C@H]2[C@@H]3CCC4=CC(=O)CC[C@]4(C)[C@@]3(F)[C@@H](O)C[C@]12C	0.55
O=c1cc(-c2cccnc2)oc2c1ccc1ccccc12	1.25
Cc1cc(=O)c2c(=O)[nH][nH]c2[nH]1	-1.35
COc1c(C=O)c2c(c(OC)c1OC)-c1ccc(OC)c(=O)cc1C(NC(C)=O)CC2 (centres undefined)	4.1
O=c1cc(-c2ccccc2)nc2cc(-c3ccco3)[nH]n12	0.35
C/C(=N\NC(=S)N1CC2CCC(CC2)C1)c1cnccn1	-1.2
CCCCCCCC1(C)NC(=O)NC1=O (centres undefined)	-1.9
CCOc1ccc(NC(=O)C2CCCN(C)C2)cc1 (centres undefined)	0.6
CC1CC(C)(C)NC2(CCCC2)N1 (centres undefined)	-0.6

Source: the supplement of paper PMC5407854, “Inhibitor of ppGalNAc-T3-mediated O-glycosylation blocks cancer cell invasiveness and lowers FGF23 levels” (eLife, 2017)
